Compounds without any hit were thinned out: in the full panel of roughly 79,000, 15% have a hit. A number with no mark means an inactive call. Activity calls are given as the source filed them. Rule as the data show it: active = growth inhibition above about 70%; inactive = the rest.
Assays:
[1] = NCI Yeast Anticancer Drug Screen. Data for the rad50 strain (AID 155);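 also: 0% = growth of vehicle-only cultures of the same strain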; details: S. cerevisiae rad50 strain growth inhibition, active compounds read high
How it was run: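 Relative growth inhibition (compound vs vehicle) was measured in yeast with a defined repair-gene alteration.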

[2] = NCI Yeast Anticancer Drug Screen. Data for the mec2-1 strain (AID 157); details: S. cerevisiae mec2-1 strain, active compounds read high
How it was run: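 Readout is yeast growth inhibition, normalised to vehicle-treated controls, in the mec2-1 strain exposed to compound.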

[3] = NCI Yeast Anticancer Drug Screen. Data for the sgs1 mgt1 strain (AID 161);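 also: 0% = growth of cultures given vehicle only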; details: S. cerevisiae sgs1 mgt1 strain, active compounds read high
How it was run: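 Compounds are added to genetically altered yeast, and growth is compared with cultures given vehicle alone to give percent inhibition.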

[4] = NCI Yeast Anticancer Drug Screen. Data for the cln2 rad14 strain (AID 165);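 also: 0% = growth equal to vehicle treated cultures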; details: S. cerevisiae cln2 rad14 strain, active compounds read high
How it was run: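 Relative to vehicle controls, growth inhibition of compound-treated cln2 rad14 yeast was recorded.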

[5] = NCI Yeast Anticancer Drug Screen. Data for the bub3 strain (AID 167); details: S. cerevisiae bub3 mutant strain, active compounds read high
How it was run: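 Screening used yeast with an engineered genetic alteration affecting cell cycle control. Compound-exposed cultures were compared with vehicle cultures, and reduced growth was taken as inhibition.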

[6] = NCI Yeast Anticancer Drug Screen. Data for the mlh1 rad18 strain (AID 175); details: S. cerevisiae mlh1 rad18 strain growth inhibition, active compounds read high
How it was run: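 Test agents were incubated with a yeast strain of defined genotype (DNA damage repair defect). Inhibition of growth was derived by comparison with vehicle-exposed cultures.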

[7] = at 5.0 µM (retest, dose inferred, filed as 0.5)
[8] = at 50.0 µM (retest, dose inferred, filed as 5.0)

With `Clc1ccc(C2=NCON=C2c2ccc(Cl)cc2)cc1` the growth inhibition [1, 7] was 17%, the growth inhibition [1, 8] was 97% (active) and the growth inhibition ([1]; at 50.0 µM) was 87.9% (active). The growth inhibition [2, 7] was 7%, the growth inhibition [2, 8] was 99% (active) and the growth inhibition ([2]; at 50.0 µM) was 90.5% (active). The growth inhibition [3, 7] was 10%, the growth inhibition [3, 8] was 99% (active) and the growth inhibition ([3]; at 50.0 µM) was 91% (active). For the same compound, the growth inhibition [4, 7] was 9%, the growth inhibition [4, 8] was 98% (active) and the growth inhibition ([4]; at 50.0 µM) was 89.5% (active). For the same compound, the growth inhibition [5, 7] was 20%, the growth inhibition [5, 8] was 99% (active) and the growth inhibition ([5]; at 50.0 µM) was 90.8% (active). The growth inhibition [6, 7] was 7%, the growth inhibition [6, 8] was 97% (active) and the growth inhibition ([6]; at 50.0 µM) was -18.7%.

For `CC(C)C1(C)C(C#N)(C#N)C1(C#N)C#N`, the growth inhibition [1, 7] was -94%, the growth inhibition [1, 8] was 94% (active) and the growth inhibition ([1]; at 50.0 µM) was 79.8% (active). For the same compound, the growth inhibition [2, 7] was -35%, the growth inhibition [2, 8] was 92% (active) and the growth inhibition ([2]; at 50.0 µM) was 91.5% (active). For the same compound, the growth inhibition [3, 7] was -46%, the growth inhibition [3, 8] was 90% (active) and the growth inhibition ([3]; at 50.0 µM) was 95.5% (active). The growth inhibition [4, 7] was -46%, the growth inhibition [4, 8] was 22% and the growth inhibition ([4]; at 50.0 µM) was 48.4%. For the same compound, the growth inhibition [5, 7] was -39%, the growth inhibition [5, 8] was 91% (active) and the growth inhibition ([5]; at 50.0 µM) was 92% (active). The growth inhibition [6, 7] was -77%, the growth inhibition [6, 8] was 94% (active) and the growth inhibition ([6]; at 50.0 µM) was 95.8% (active).

With `Oc1cccc2ccc(/C=C/c3ccccn3)nc12` the growth inhibition [1, 7] was 1%, the growth inhibition [1, 8] was 98% (active) and the growth inhibition ([1]; at 50.0 µM) was 97.4% (active). For the same compound, the growth inhibition [2, 7] was 2%, the growth inhibition [2, 8] was 97% (active) and the growth inhibition ([2]; at 50.0 µM) was 97.2% (active). The growth inhibition [3, 7] was -6%, the growth inhibition [3, 8] was 98% (active) and the growth inhibition ([3]; at 50.0 µM) was 98.2% (active). The growth inhibition [4, 7] was -3%, the growth inhibition [4, 8] was 96% (active) and the growth inhibition ([4]; at 50.0 µM) was 95% (active). For the same compound, the growth inhibition [5, 7] was -2%, the growth inhibition [5, 8] was 98% (active) and the growth inhibition ([5]; at 50.0 µM) was 97.1% (active). For the same compound, the growth inhibition [6, 7] was 2%, the growth inhibition [6, 8] was 98% (active) and the growth inhibition ([6]; at 50.0 µM) was 98.5% (active).

Work on `O=C1C=C/C(=C(/c2ccc(O)c(O)c2)c2ccccc2S(=O)(=O)O)C=C1O` yielded a growth inhibition [1, 7] of 1%, a growth inhibition [1, 8] of 0% and a growth inhibition ([1]; at 50.0 µM) of 11.8%. The growth inhibition [2, 7] was 2%, the growth inhibition [2, 8] was -25% and the growth inhibition ([2]; at 50.0 µM) was -0.5%. For the same compound, the growth inhibition [3, 7] was -2%, the growth inhibition [3, 8] was 2% and the growth inhibition ([3]; at 50.0 µM) was 5.3%. The growth inhibition [4, 7] was 5%, the growth inhibition [4, 8] was -2% and the growth inhibition ([4]; at 50.0 µM) was 15.9%. For the same compound, the growth inhibition [5, 7] was -40%, the growth inhibition [5, 8] was -3% and the growth inhibition ([5]; at 50.0 µM) was -1.5%. For the same compound, the growth inhibition [6, 7] was 2%, the growth inhibition [6, 8] was 4% and the growth inhibition ([6]; at 50.0 µM) was 1.75%.

For `CCCCCCCCCCC(NC(C)=O)(C(=O)OCC)C(=O)OCC`, the growth inhibition [1, 7] was -9%, the growth inhibition [1, 8] was 98% (active) and the growth inhibition ([1]; at 50.0 µM) was 97.5% (active). The growth inhibition [2, 7] was -3%, the growth inhibition [2, 8] was 99% (active) and the growth inhibition ([2]; at 50.0 µM) was 98% (active). The growth inhibition [3, 7] was -3%, the growth inhibition [3, 8] was 99% (active) and the growth inhibition ([3]; at 50.0 µM) was 67.3%. For the same compound, the growth inhibition [4, 7] was -5%, the growth inhibition [4, 8] was 99% (active) and the growth inhibition ([4]; at 50.0 µM) was 98.3% (active). For the same compound, the growth inhibition [5, 7] was 0%, the growth inhibition [5, 8] was 98% (active) and the growth inhibition ([5]; at 50.0 µM) was 94.5% (active). The growth inhibition [6, 7] was 11%, the growth inhibition [6, 8] was 98% (active) and the growth inhibition ([6]; at 50.0 µM) was 82.8% (active).

`CCOC(=O)CSC(=S)N1CCOCC1` gave a growth inhibition [1, 7] of -3%, a growth inhibition [1, 8] of -2% and a growth inhibition ([1]; at 50.0 µM) of 37%. The growth inhibition [2, 7] was -2%, the growth inhibition [2, 8] was -10% and the growth inhibition ([2]; at 50.0 µM) was -9.1%. It also gave a growth inhibition [3, 7] of -4%, a growth inhibition [3, 8] of -6% and a growth inhibition ([3]; at 50.0 µM) of -10.6%. For the same compound, the growth inhibition [4, 7] was -5%, the growth inhibition [4, 8] was -9% and the growth inhibition ([4]; at 50.0 µM) was -32.2%. The growth inhibition [5, 7] was -1%, the growth inhibition [5, 8] was -6% and the growth inhibition ([5]; at 50.0 µM) was -3.9%. For the same compound, the growth inhibition [6, 7] was -2%, the growth inhibition [6, 8] was 0% and the growth inhibition ([6]; at 50.0 µM) was -29.2%.

In the case of `Cc1cc(-c2ccc(O)c(C)c2)ccc1O`, the growth inhibition [1, 7] is reported as 13%, the growth inhibition [1, 8] is reported as 94% (active) and the growth inhibition ([1]; at 50.0 µM) is reported as 83% (active). The growth inhibition [2, 7] was -15%, the growth inhibition [2, 8] was 74% (active) and the growth inhibition ([2]; at 50.0 µM) was 57.4%. For the same compound, the growth inhibition [3, 7] was 0%, the growth inhibition [3, 8] was 78% (active) and the growth inhibition ([3]; at 50.0 µM) was 74.6% (active). It also gave a growth inhibition [4, 7] of 5%, a growth inhibition [4, 8] of 60% and a growth inhibition ([4]; at 50.0 µM) of 51.8%. The growth inhibition [5, 7] was 23%, the growth inhibition [5, 8] was 98% (active) and the growth inhibition ([5]; at 50.0 µM) was 72.5% (active). For the same compound, the growth inhibition [6, 7] was 8%, the growth inhibition [6, 8] was 91% (active) and the growth inhibition ([6]; at 50.0 µM) was 71.5% (active).

For `N#CSCN1C(=O)C2CC=CCC2C1=O` (stereo not given), the growth inhibition [1, 7] was 14%, the growth inhibition [1, 8] was 93% (active) and the growth inhibition ([1]; at 50.0 µM) was 93% (active). The growth inhibition [2, 7] was 2%, the growth inhibition [2, 8] was 95% (active) and the growth inhibition ([2]; at 50.0 µM) was 97.1% (active). For the same compound, the growth inhibition [3, 7] was 8%, the growth inhibition [3, 8] was 94% (active) and the growth inhibition ([3]; at 50.0 µM) was 49.5%. For the same compound, the growth inhibition [4, 7] was 9%, the growth inhibition [4, 8] was 94% (active) and the growth inhibition ([4]; at 50.0 µM) was 49.5%. The growth inhibition [5, 7] was 6%, the growth inhibition [5, 8] was 95% (active) and the growth inhibition ([5]; at 50.0 µM) was 95.5% (active). The growth inhibition [6, 7] was 11%, the growth inhibition [6, 8] was 96% (active) and the growth inhibition ([6]; at 50.0 µM) was 50.4%.

In the case of `CC/C(Cl)=N\OC(=O)Nc1ccc(F)c(Cl)c1`, the growth inhibition [1, 7] is reported as -8%, the growth inhibition [1, 8] is reported as 98% (active) and the growth inhibition ([1]; at 50.0 µM) is reported as 58.5%. For the same compound, the growth inhibition [2, 7] was 5%, the growth inhibition [2, 8] was 96% (active) and the growth inhibition ([2]; at 50.0 µM) was 84.4% (active). For the same compound, the growth inhibition [3, 7] was 36%, the growth inhibition [3, 8] was 99% (active) and the growth inhibition ([3]; at 50.0 µM) was 83.7% (active). For the same compound, the growth inhibition [4, 7] was 31%, the growth inhibition [4, 8] was 75% (active) and the growth inhibition ([4]; at 50.0 µM) was 51%. The growth inhibition [5, 7] was 5%, the growth inhibition [5, 8] was 92% (active) and the growth inhibition ([5]; at 50.0 µM) was 78.2% (active). The growth inhibition [6, 7] was -8%, the growth inhibition [6, 8] was 94% (active) and the growth inhibition ([6]; at 50.0 µM) was 69.3%.

`CCOC(=O)c1cc(Cl)nc2ccc(OC)cc12` showed a growth inhibition [1, 7] of -3%, a growth inhibition [1, 8] of -30% and a growth inhibition ([1]; at 50.0 µM) of 0.05%. The growth inhibition [2, 7] was -3%, the growth inhibition [2, 8] was -30% and the growth inhibition ([2]; at 50.0 µM) was 9.35%. It also gave a growth inhibition [3, 7] of -4%, a growth inhibition [3, 8] of -31% and a growth inhibition ([3]; at 50.0 µM) of 20.3%. It also gave a growth inhibition [4, 7] of 0%, a growth inhibition [4, 8] of -41% and a growth inhibition ([4]; at 50.0 µM) of 40.9%. The growth inhibition [5, 7] was 6%, the growth inhibition [5, 8] was -12% and the growth inhibition ([5]; at 50.0 µM) was 49.4%. It also gave a growth inhibition [6, 7] of -2%, a growth inhibition [6, 8] of -25% and a growth inhibition ([6]; at 50.0 µM) of 15.4%.
